Results on 26 compounds are retold here after PubChem BioAssay (NCATS).

Molecules are shown by their SMILES. “And” between values parts separate entries of the source, which are not always exact repeats. Equal values may be shown once. Inconclusive results are not listed. Values without a mark were called inactive. The source made the active and inactive calls. The call rests on the fitted dose curve; in most records, active means well fitted cell-killing curve with a large enough effect; inconclusive means small, poorly fitted or top-dose-only effect, or effect the other way; inactive means no such curve, though single readings can be large or run the other way.

Assay [1] can be described thus: Viability qHTS for spleen associated tyrosine kinase inhibitor (SYKi) naive MV4-11 cells (AID 1963823). Further: nearly all actives have a fitted effect of over 40% in size. In outline:
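Read-out: CellTiter-Glo luminescence. Exposure: 72 hr, 37 C, 5% CO2, 95% humidity. Cells: MV4-11 without SYK inhibitor history, 500/well, qHTS format.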

The nature of assay [2]: Viability qHTS for spleen associated tyrosine kinase inhibitor (SYKi) drug resistant MV4-11 cells (AID 1963824). Further: nearly all actives have a fitted effect of over 35% in size. The method in brief:
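CellTiter-Glo luminescence, read 10 min after reagent addition, reports viability after a 72 hr compound exposure. Cells are an MV4-11 line made resistant to SYK inhibition, seeded at 500 per well onto compound-containing plates.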
Potency means the concentration at half of the fitted maximal effect.

With `O=C(O)c1ccc(S(=O)(=O)N(Cc2ccc(OC(F)(F)F)cc2)c2ncc(C(F)(F)F)cc2Cl)cc1`, the values for the Potency in assay [1] and in assay [2] were 20.6 µM (active) and 23.1 µM (active), respectively.
With `CC(C#N)C(C)O[C@@H]1O[C@H](CO)[C@@H](O)[C@H](O)[C@H]1O` (some centres not stated), the Potency entry in assay [1] and in assay [2] was “inactive” throughout.
In the case of `CC(=O)C1=CCC2C3CCC4CC(O[C@@H]5O[C@H](CO)[C@@H](O[C@@H]6O[C@@H](C)[C@H](O)[C@@H](O)[C@H]6O)[C@H](O)[C@H]5O[C@@H]5O[C@H](CO)[C@@H](O)[C@H](O)[C@H]5O)CCC4(C)C3CCC12C` (some centres not stated), the Potency entry in assay [1] and in assay [2] was “inactive” each time.
With `Nc1ncnc2c1c(-c1ccc(Oc3ccccc3)cc1)cn2C1CCCC1`, the results for the Potency in assay [1] and in assay [2] were 0.366 µM (active) and 1.03 µM (active), respectively.
The like results for `Cc1cc(C)c(S(=O)(=O)N(Cc2ccc(-c3cccc(S(C)(=O)=O)c3)cc2)Cc2ccc(C(F)(F)F)o2)c(C)c1` were, in that order, “inactive” and 0.0461 µM (active).
As to `N=c1nc2n(cc1F)C1OC(CO)C(O)C1O2` (configuration not stated), the Potency in assay [1] was 1.64 µM (active); in assay [2] it was 2.59 µM (active).
`Cc1nc(CN(C)c2ncnc3ccc(-c4ccc5c(c4)OCO5)cc23)cs1`: the Potency was 3.26 µM (active) in assay [1] and 5.8 µM (active) in assay [2].
In the case of `C=CC(C)(O)CC/C=C(\C)C(=O)OCC1OC(OC2CCC3(C)C(CCC4(C)C3CC=C3C5CC(C)(C)C(O)CC5(C(=O)O)CCC34C)C2(C)C)C(O)C(OC2OC(CO)C(O)C(OC3OC(CO)C(O)C(OC4OC(COC5OC(CO)C(O)C(O)C5O)C(O)C(O)C4O)C3O)C2O)C1O` (configuration not stated), the viability (% of control) in assay [1] is 99.5% [at 9.25 µM]. The viability, % of control in assay [2] is 108% [at 9.25 µM].
For `O=C(O)CC(=O)OC[C@H]1O[C@@H](Oc2ccc3c(c2)OC[C@H]2c4cc5c(cc4O[C@@H]32)OCO5)[C@H](O)[C@@H](O)[C@@H]1O`, the Potency result in assay [1] and in assay [2] was “inactive” in each case.
For the compound `C[C@H](Oc1cc(-n2cnc3ccc(CN4CCN(C)CC4)cc32)sc1C(N)=O)c1ccccc1C(F)(F)F`, the values for the Potency in assay [1] and in assay [2] were 1.03 µM (active) and 0.58 µM (active), respectively.
In the case of `COc1ccc2[nH]c3c(-c4cccc5ccccc45)nccc3c2c1`, the Potency is 0.651 µM (active) in assay [1] and 0.82 µM (active) in assay [2].
For `COc1cc([C@H]2OC[C@@H]3[C@@H](c4ccc(O[C@@H]5O[C@H](CO)[C@@H](O)[C@H](O)[C@H]5O)c(OC)c4)OC[C@]23O)ccc1O` the same measures were “inactive” and “inactive”.
As for `C[C@@H]1O[C@@H](O[C@H]2[C@H](Oc3cc(O)c(C(=O)CCc4ccc(O)cc4)c(O)c3)O[C@H](CO)[C@@H](O)[C@@H]2O)[C@H](O)[C@H](O)[C@H]1O`, the Potency result in assay [1] and in assay [2] was “inactive” in each case.
Take `COc1cc(CCCO)ccc1O[C@@H]1O[C@H](CO)[C@@H](O)[C@H](O)[C@H]1O`: the Potency entry in assay [1] and in assay [2] was “inactive” throughout.
As to `OCCc1ccc(O[C@@H]2O[C@H](CO)[C@@H](O)[C@H](O)[C@H]2O)c(O)c1`, the Potency result in assay [1] and in assay [2] was “inactive” each time.
Take `C=C[C@H]1[C@H](O[C@@H]2O[C@H](CO)[C@@H](O)[C@H](O)[C@H]2O)OC=C(C(=O)OC)[C@H]1CCO`: the Potency entry in assay [1] and in assay [2] was “inactive” throughout.
Regarding `CCN(CC)CCN(Cc1ccc(-c2ccc(C(F)(F)F)cc2)cc1)C(=O)Cn1c(SCc2ccc(F)cc2)nc(=O)c2c1CCC2`, the values for the Potency in assay [1] and in assay [2] were 2.91 µM (active) and 3.26 µM (active), respectively.
For `NC(=O)c1cccc(-c2cc(O)cc(OC(=O)NC3CCCCC3)c2)c1` the same measures were “inactive” and “inactive”.
For `Cc1c(-c2ccc(O)cc2)n(Cc2ccc(OCCN3CCCCCC3)cc2)c2ccc(O)cc12`, the Potency in assay [1] is 18.8 µM (active) and 8.33 µM (active); in assay [2] it was 23.7 µM (active) and 9.34 µM (active).
With `COc1cc(COC2OC(CO)C(O)C(O)C2O)cc(OC)c1O` (configuration not stated), the Potency result in assay [1] and in assay [2] was “inactive” each time.
With `COC(=O)N[C@H](C(=O)N1CCC[C@H]1c1ncc(-c2ccc(-c3ccc(-c4cnc([C@@H]5CCCN5C(=O)[C@@H](NC(=O)OC)C(C)C)[nH]4)cc3)cc2)[nH]1)C(C)C`, the Potency in assay [1] is 18.6 µM (active); in assay [2], 16.6 µM (active).
The like results for `CC(C)C(C(=O)N(C)C(C)C(N)=O)N(C)C(=O)C1CCCN1C(=O)/C=C/C=C/C(O)C(C)O` (configuration not stated) were, in that order, “inactive” and “inactive”.
For `CC(Sc1nc2c(cnn2-c2cccc(Cl)c2)c(=O)[nH]1)C(N)=O` (configuration not stated) the same measures were “inactive” and “inactive”.
The like results for `C=CC(C)(O)CC[C@@H]1[C@@]2(C)CCCC(C)(C)C2CC[C@@]1(C)O` (some centres not stated) were, in that order, 25.9 µM (active) and 20.6 µM (active).
Regarding `COC12CC3C(C(C)C1=CC(=O)O2)C(O)C(OC(C)=O)C1C(C)(C)C(OC(C)=O)CCC31C` (configuration not stated), the Potency result in assay [1] and in assay [2] was “inactive” in each case.
As to `COc1cc2ncnc(N3CCC(Oc4cnc5ccccc5n4)C3)c2cc1OC` (configuration not stated), the Potency in assay [1] is 0.58 µM (active); in assay [2] it was 0.411 µM (active).
